Assay results taken from PubChem BioAssay (NCI).
About 83,000 compounds went through this panel and 20% of them were active in at least one assay; those are over-represented in the sample as a whole.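 In brief: 96-well plates, 48 h treatment, single concentration, percent growth endpoint.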 Unmarked numbers belong to inactive results. Active and inactive are the calls of the source. How the source made its calls: active means growth percent below 10; inactive means the rest.

System: RPMI-8226 leukemia
Experiment: NCI-60 one-dose screen, 48 h (100 = growth as untreated, 0 = no growth, -100 = all killed)
Conditions: 10 µM

| SMILES | growth |
| --- | --- |
| CN1C(C(=O)Nc2ccccn2)=C(O)c2sc(Cl)cc2S1(=O)=O | 94.5% |
| Clc1ccc2c(c1)C(N1CCNCC1)=Nc1ccccc1O2 | 50% |
| CC(C)(C)c1ccc(S(=O)(=O)N[C@H]2CC[C@H]3[C@@H]4CCc5cc(O)c([N+](=O)[O-])cc5[C@H]4CC[C@]23C)cc1 | 67.3% |
| COc1cc(-c2csc(NC(=O)Nc3ccc(Cl)c(C(F)(F)F)c3)n2)cc(OC)c1OC | -7.41% (active) |
| Brc1ccc2c(c1)-c1ccccc1C1=NCCN12 | 1.99% (active) |
| CC(C)N(CCOc1cccc(-c2nc3sccn3c2-c2ccnc(S(C)(=O)=O)n2)c1)C(C)C | 37.7% |
| Cc1ccc(/C=C/C(=O)C(=O)/C=C/c2ccc(C)cc2)cc1 | 45.2% |
| O=C(Nc1cc(Cl)cc2c1-c1ccc(Cl)cc1C2O)C(Cl)Cl (centres undefined) | 65% |
| COc1cc(Cc2cc(-c3ccccc3)n[nH]c2=O)cc(OC)c1OC | 53.5% |
| Cc1cc(C(C#N)c2ccc(Cl)cc2)c(Cl)cc1NC(=O)c1cc(I)cc(I)c1O (centres undefined) | 13.8% |
| C/C=C/C1=CN2C(=O)c3cc(OC4OC(C)C(NC)C(C)(O)C4O)c(C)c(O)c3N=C[C@@H]2C1 (some centres undefined) | 7.45% (active) |
| CNC(=O)c1c(I)c(NC(C)=O)c(I)c(C(=O)O)c1I | 110% |
| COc1ccc(Nc2cnc3cc(NS(=O)(=O)c4ccc(C)cc4)ccc3n2)cc1 | 106% |
| COc1cc(-c2nn(-c3ccc(NC(=O)NCCCNC(=O)c4ccccc4)cc3)cc2-c2ccncc2)ccc1Cl | -3.49% (active) |
